Screens from PubChem BioAssay.
Hits are enriched below; roughly 4.8% of the tested compounds scored in any of these assays.
SMARCA2 activ: SMARCA2 (BRM) function activators, primary screen, cell-based, luminescence, high throughput. activation, % at 9.1 µM. MG213 cells, MMTV-luciferase reporter, dexamethasone, overnight. hit rate 1% among 370,000; in the data active means activation above about 7.8%
ssDAF-12 act: S. stercoralis DAF-12 nuclear receptor activators, primary screen, cell-based, luminescence, HEK293, GRIP1 co-expression, lit1-tk-luc. Nuclear hormone receptor DAF-12 (Strongyloides stercoralis). HEK293 ssDAF-12/GRIP1 lit1-tk-luc reporter; % of 3 µM dafachronic acid response. activation, % at 6.8 µM. hit rate 1% among 370,000;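 active means activation above the mean over all tested compounds plus 3 SD, cut at about 0.9% in these data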
hcDAF-12 act: H. contortus DAF-12 nuclear receptor activators, primary screen, cell-based, luminescence, HEK293, lit1-tk-luc reporter; HEK293 hcDAF-12 lit1-tk-luc reporter; 0% DMSO, 100% Δ7-dafachronic acid; activation, % at 6.8 µM; hit rate 1.4% among 370,000;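 active means activation above the mean of all tested compounds plus 3 SD, cut at about 5.5% in these data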
hgDAF12 agonist: H. glycines DAF-12 receptor agonists, primary screen, cell-based, luminescence, HEK293, GAL4 fusion, UAS-luciferase; Nuclear hormone receptor DAF-12 (Heterodera glycines), GAL4 fusion; HEK293 GAL4-hgDAF12 UAS-luciferase reporter, agonist luminescence; normalized to butyrate control; activation, % at 6.8 µM; hit rate 1.8% among 370,000; AID 687014, 2013;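 active means activation above a cutoff set at the mean of all screened compounds plus 3 SD, cut at about 10% in these data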
DAX1 inh-1: DAX1 (NR0B1) inhibitors on StAR promoter, primary screen, cell-based, luminescence, SF-1 (NR5A1), full-length DAX-1; HEK293T StAR-luciferase reporter, SF-1/DAX-1 repression relief; inhibition, % at 6.8 µM; hit rate 1.1% among 370,000;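 active means inhibition above the mean over all tested compounds plus 3 SD, cut at about 3.6% in these data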;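 further: higher inhibition means more luminescence from relief of DAX-1 repression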
DAX1 inh-2: DAX1 (NR0B1) inhibitors, primary screen, cell-based, HEK293, Gal4-DAX1, luciferase luminescence; Nuclear receptor subfamily 0 group B member 1 (Homo sapiens), P51843; HEK293 Gal4-DAX1 luciferase reporter; inhibition, % at 6.75 µM; hit rate 0.99% among 340,000;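 active means inhibition above the mean over all tested compounds plus 3 SD, cut at about 4.2% in these data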;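 further: inhibition shows as a rise in luminescence from relieved DAX1 repression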
Target sequence (P51843 207-470 limits assumed): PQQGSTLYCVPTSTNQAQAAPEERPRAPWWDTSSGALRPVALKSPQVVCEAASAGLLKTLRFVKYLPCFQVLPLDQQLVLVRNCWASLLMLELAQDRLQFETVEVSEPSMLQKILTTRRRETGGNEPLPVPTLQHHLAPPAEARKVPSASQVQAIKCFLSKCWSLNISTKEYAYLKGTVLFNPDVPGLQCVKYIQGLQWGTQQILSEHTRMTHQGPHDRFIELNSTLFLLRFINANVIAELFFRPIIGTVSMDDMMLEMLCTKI
LXR ag: LXR agonists, Gal4 luciferase reporter, confirmation, counter-screen for hcDAF-12 agonist project, cell-based, luminescence, HEK293, H. contortus campaign; HEK293 Gal4-LXR tk-luc reporter, 24 h; normalized: DMSO 0%, positive control 100%; shares compounds with hcDAF-12 act; 3,400 tested, under 10 active; activation, % at 6.8 µM;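 active means mean percent activation of the reporter above a cutoff set as the average over tested compounds plus their standard deviation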
hcDAF12 conf: H. contortus DAF-12 receptor agonists, confirmation, cell-based, luminescence, HEK293, lit1-tk-luc, triplicate; shares compounds with hcDAF-12 act; HEK293 hcDAF-12 lit1-tk-luc reporter; % of Δ7-dafachronic acid response; activation, % at 6.8 µM; hit rate 61% among 3,400;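 active means mean activation across triplicate tests above the threshold derived from the earlier primary screen, cut at about 5.5% in these data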
Of the large screens only hits and unclear results are named; the others gave an inactive call (follow-up assays come after a bar, where shown).

COc1ccc(NCC(=O)N/N=C/C=C\c2ccccc2)cc1	hcDAF-12 act 7.6 | LXR ag inactive | hcDAF12 conf inactive
Cc1ccc2ccc(C3C(=O)c4ccccc4C3=O)nc2c1	ssDAF-12 act 1.8, hcDAF-12 act 15, hgDAF12 agonist 14 | LXR ag inactive | hcDAF12 conf 19
COc1ccccc1-c1nc(SCc2ccccn2)n[nH]1	hcDAF-12 act 6.9, DAX1 inh-2 4.9 | LXR ag inactive | hcDAF12 conf 9.0
COC(=O)c1[nH]c2ccccc2c1CN1CCOCC1	hcDAF-12 act 7.5 | LXR ag inactive | hcDAF12 conf inactive
O=C(CSc1nc2ccccc2s1)Nc1cc(S(=O)(=O)N2CCOCC2)ccc1O	hcDAF-12 act 9.7 | LXR ag inactive | hcDAF12 conf inactive
Cc1cc2ccccn2c1C(=O)Nc1ccc(Cl)cc1	hcDAF-12 act 8.8 | LXR ag inactive | hcDAF12 conf 9.4
O=C(NC1CCCCC1)c1cc2nc3c(c(C(F)(F)F)n2n1)CCCC3	none
Cc1ccnc2ccc(-c3nc4ccccc4o3)cc12	ssDAF-12 act 1.0, hcDAF-12 act 7.8, hgDAF12 agonist 13 | LXR ag inactive | hcDAF12 conf 12
COCc1[nH]nc2c1C(c1ccnc3ccccc13)C(C#N)=C(N)O2 (stereo not given)	none
CSc1ccccc1OCc1cc(C(=O)NC2CCc3ccccc32)no1 (stereo not given)	hcDAF-12 act 7.6 | LXR ag inactive | hcDAF12 conf inactive
O=C(CNc1ccccc1C(=O)O)c1ccccc1	hcDAF-12 act 7.7 | LXR ag inactive | hcDAF12 conf inactive
CC1CCCCN1S(=O)(=O)c1ccc(C(=O)Nc2ccccc2-c2nc3ccccc3s2)cc1 (stereo not given)	hcDAF-12 act 11 | LXR ag inactive | hcDAF12 conf inactive
CN(C)S(=O)(=O)c1ccc(C(=O)NCC(=O)Nc2ccc(F)c(F)c2)cc1	hcDAF-12 act 6.8 | LXR ag inactive | hcDAF12 conf inactive
O=C(NC1CCN(Cc2ccccc2)CC1)c1ccccc1Cl	none
Fc1cccc2sc(Nc3nc4ccccc4s3)nc12	hcDAF-12 act 12 | LXR ag inactive | hcDAF12 conf 11
CNC(=S)N/N=C1\C(=O)c2cccc3cccc1c23	hcDAF-12 act 11 | LXR ag inactive | hcDAF12 conf 9.7
CCC1CCC(NC(=O)Nc2cccc(OC)c2)CC1 (stereo not given)	hcDAF-12 act 12.3, hgDAF12 agonist 18.7 | LXR ag inactive | hcDAF12 conf 6.2
COc1ccc(OCc2cc(C(=O)N3CCCC(CO)C3)no2)c2ccccc12 (stereo not given)	ssDAF-12 act 1.4, hcDAF-12 act 7.8 | LXR ag inactive | hcDAF12 conf 9.5
Cc1ccc(-n2ncc(Cl)c2C(=O)NC2CC2)cc1	hcDAF-12 act 8.8, hgDAF12 agonist 11.3 | LXR ag inactive | hcDAF12 conf 5.6
CSc1ncccc1C(=O)NCCc1ccc(Cl)cc1	none
O=C(Cc1ccccc1)Nc1cc2c(cc1Cl)OCCCO2	none
CC(=O)Nc1ccc(NC(=O)COC(=O)c2c(C)nn(-c3ccccc3)c2C)cc1	none
Cc1cccc(NC(=O)CN2CCN(C(=O)c3cc(C4CC4)nn3-c3ccccc3)CC2)c1C	none
C/C(=N\NC(=O)c1ccccc1O)C1C(=O)c2ccccc2C1=O	hcDAF-12 act 6.9 | LXR ag inactive | hcDAF12 conf inactive
O=c1[nH]c2cc3c(cc2cc1CN(Cc1cccnc1)Cc1nnnn1Cc1ccco1)OCCO3	none
CCOc1ccc(S(=O)(=O)NC2=NCCCCC2)cc1	none
O=[N+]([O-])c1ccc2cn[nH]c2c1	hcDAF-12 act 8.3 | LXR ag inactive | hcDAF12 conf inactive
Nc1nc2ccc(C(=O)Nc3ccccc3)cc2s1	ssDAF-12 act 1.9, hcDAF-12 act 11, hgDAF12 agonist 11 | LXR ag inactive | hcDAF12 conf 7.7
Cc1cc(NC(=S)NC(=O)C2CC2)ccc1Br	hcDAF-12 act 8.8, DAX1 inh-2 4.9 | LXR ag inactive | hcDAF12 conf 6.3
O=C1CCC[C@@H]2Cc3nc4ccc(O)cc4cc3[C@@H]3CCN1[C@H]23	none
Cc1ccc(NC(=O)c2cccc(OCc3c(C)noc3C)c2)cc1S(=O)(=O)Nc1ccccc1Cl	none
O=C(Nc1cc(-c2nc3ccccc3s2)ccc1Cl)c1ccc2c(c1)OCO2	ssDAF-12 act 1.6, hcDAF-12 act 9.9, hgDAF12 agonist 11 | LXR ag inactive | hcDAF12 conf 6.3
Cc1ccc(O)c(-c2cc(-c3ccc(F)cc3)no2)c1	ssDAF-12 act 4.0, hcDAF-12 act 18.6, hgDAF12 agonist 19.6, DAX1 inh-2 7.7 | LXR ag inactive | hcDAF12 conf 18.1
c1ccc2c(c1)CCCN2Cc1nnc2n1CCCCC2	ssDAF-12 act 1.0, hcDAF-12 act 7.7 | LXR ag inactive | hcDAF12 conf inactive
COc1cccc(/C=C/C(=O)OCC(=O)c2ccc(S(=O)(=O)N3CCCCC3)cc2)c1OC	none
CCCNC(=O)c1c(CSc2ccc(Cl)cc2)noc1C(=O)NCc1ccccc1	none
Cc1ccc(Nc2nc(=O)c3cccnc3s2)cc1	ssDAF-12 act 1.3, hcDAF-12 act 11 | LXR ag inactive | hcDAF12 conf 9.3
COc1ccc2oc(=O)c(/C(C)=N/Nc3nc(-c4cc(C)ccc4C)cs3)cc2c1	hcDAF-12 act 6.7 | LXR ag inactive | hcDAF12 conf inactive
COc1cc2ccccc2cc1C(=O)NCCCN1CCOCC1	none
O=C(N/N=C/c1ccc[nH]1)c1c[nH]c2ccccc12	none
COc1ccc(S(=O)(=O)N2CCC(C(=O)NCC3CCCO3)CC2)cc1OC (stereo not given)	none (no result: DAX1 inh-2)
Cc1ccc(NC(=O)C(=O)NCCCN2CCCC2=O)c(C)c1	none
